We go through 65 compounds from PubChem BioAssay AID651610 (Broad Institute, 2012).

The campaign covered roughly 360,000 compounds. About 3,900 (1.1%) were called active.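 How the source made its calls: active means mean replicate inhibition score of at least 50 and every replicate individually at or above 50; inconclusive means only one of the two criteria met; inactive means mean below 50 and not all replicates reaching 50.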 What follows is part of a selection rich in actives, with near analogues and random picks from the rest.

The test can be described thus: inhibitors of HIV-1 Env-driven cell-cell fusion, primary screen, HeLa-JRFL effector, CEM21 target cells, luciferase (AID 651610).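 Further: 0% = plate neutral controls and 100% = maraviroc near 300 nM.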 Conditions: active compounds read high; at 16.7 µM unless noted.
In the case of `C[C@H]1CN([C@@H](C)CO)C(=O)CCCn2nncc2CO[C@H]1CN(C)Cc1ccccc1`, the inhibition was -11.7% (inactive). The same measure for `C[C@@H]1CN([C@@H](C)CO)C(=O)c2cccc(NC(=O)C3CCOCC3)c2O[C@H]1CN(C)C(=O)NC1CCCCC1`: 10.1% (inactive); for `O=C(N[C@H]1CC[C@@H](CCNS(=O)(=O)c2cccc(Cl)c2)O[C@@H]1CO)c1ccccc1`: 12.1% (inactive). The same measure for `CCCCn1c(SCC(=O)NCCc2ccc(OC)c(OC)c2)nc2c1c(=O)n(C)c(=O)n2C`: 114% [at 12.3 µM] (active); for `C[C@@H]1CN([C@@H](C)CO)C(=O)c2cc(NS(=O)(=O)c3cn(C)cn3)ccc2O[C@@H](C)CCCCO[C@H]1CN(C)S(=O)(=O)c1cn(C)cn1`: 2.07% (inactive). The value for `C[C@@H]1CN([C@@H](C)CO)C(=O)c2c(c3ccccc3n2C)-c2ccccc2CO[C@@H]1CN(C)S(=O)(=O)CC(F)(F)F` was -10.3% (inactive); that for `Nc1ccn(CC(=O)N2CCN(c3ccccn3)CC2)c(=O)n1` was 15.1% [at 12.3 µM] (inactive). Turning to `Cc1ccc(S(=O)(=O)N(C)C[C@@H]2Oc3ccc(NS(=O)(=O)c4cn(C)cn4)cc3C(=O)N([C@@H](C)CO)C[C@H]2C)cc1`, the inhibition was -17.6% (inactive). As to `COc1ccccc1CNc1nc(Nc2ccccc2Cl)c2sccc2n1`, the inhibition was 20.5% [at 12.3 µM] (inactive).

Regarding `C/C=C/c1cnc2c(c1)C(=O)N([C@@H](C)CO)C[C@@H](C)[C@H](CN(C)C(=O)c1cnccn1)O2`, the inhibition is 4.56% (inactive). With `Cc1cccc(-n2c(SCC(N)=O)nc3c(c2=O)C2(CCCCC2)Cc2ccccc2-3)c1`, the inhibition is 87% [at 12.3 µM] (active). As for `C[C@@H](CN1C2=NC[C@@H](Cc3ccccc3)N2C[C@H]1Cc1ccc(O)cc1)NC(=O)CCC1CCCCC1`, the inhibition is -12.9% [at 12.3 µM] (inactive).

Regarding `COc1ccc(NC(=O)Nc2ccc3c(c2)C(=O)N([C@@H](C)CO)C[C@@H](C)[C@@H](CN(C)Cc2ccncc2)OCCCC[C@@H](C)O3)cc1`, the inhibition was -12.5% (inactive). The same measure for `C[C@H](CO)N1C[C@H](C)[C@@H](CN(C)S(=O)(=O)c2cccs2)OCc2ccccc2-c2ccccc2C1=O`: 3.13% (inactive); for `COc1cc(CNCc2ccc(OC)c3ccccc23)cc(OC)c1OC`: 99.1% [at 12.3 µM] (active); for `CNS(=O)(=O)c1cccc(C(=O)NC2CCCc3ccccc32)c1` (stereo not given): 15.1% [at 12.3 µM] (inactive). The value for `CCC(C(=O)NC(C)(C)C)n1c(-c2ccccc2)nc2ccccc21` (stereo not given) was -10.4% [at 12.3 µM] (inactive); that for `COC(=O)c1ccccc1NC(=O)CSc1n[nH]c(-c2ccncc2)n1` was 9.97% [at 12.3 µM] (inactive); that for `CN(Cc1c(F)cccc1Cl)C(=O)COC(=O)Cn1cnc2ccccc2c1=O` was 63.4% [at 12.3 µM] (active). `Cc1noc(C)c1S(=O)(=O)Nc1ccc2c(c1)CC(=O)N([C@H](C)CO)C[C@@H](C)[C@@H](CN(C)Cc1ccc(C(=O)O)cc1)O2`: the inhibition was 20.1% (inactive).

As for `Cc1ccccc1S(=O)(=O)NCC[C@@H]1CC[C@H](NC(=O)C2CC2)[C@@H](CO)O1`, the inhibition was 0.439% (inactive).

`CC(Nc1ccc([N+](=O)[O-])cc1[N+](=O)[O-])c1ccccc1` (stereo not given): the inhibition was -0.676% [at 12.3 µM] (inactive). Regarding `O=C(NCc1ccco1)c1cc2sccc2n1Cc1ccc(F)cc1`, the inhibition was 20.8% [at 12.3 µM] (inactive).

`COc1ccc(S(=O)(=O)Nc2ccc3c(c2)C(=O)N([C@H](C)CO)C[C@@H](C)[C@H](CN(C)C(=O)Nc2ccc4c(c2)OCO4)O3)cc1`: the inhibition was 12% (inactive). For `CC(C)C(C)NC(=O)COc1nc2ccccc2nc1N(C)C1CCCCC1` (stereo not given), the inhibition was 17.4% [at 12.3 µM] (inactive). Take `Cc1ccc(S(=O)(=O)N2C[C@@H]3CCCC[C@@H]3[C@@H](C)[C@H]2c2cn(Cc3ccccc3)c3ccc(F)cc23)cc1`: the inhibition is 77% [at 12.3 µM] (active). Turning to `CNC(=O)C[C@@H]1CC[C@@H]2[C@H](COc3ccc(NC(=O)c4cccs4)cc3C(=O)N2C)O1`, the inhibition was 0.696% (inactive). The value for `COc1cccc(S(=O)(=O)N(C)C[C@@H]2Oc3cc(C#CCN(C)C)ccc3S(=O)(=O)N([C@@H](C)CO)C[C@@H]2C)c1` was -11.4% (inactive); that for `COc1ccc2c3c([nH]c2c1)[C@@H](CO)N(C(=O)Nc1cccc(F)c1)CC31CCN(S(=O)(=O)c2ccccc2)CC1` was 80.9% (active); that for `C[C@@H]1CN([C@@H](C)CO)C(=O)c2cccc(NS(=O)(=O)c3ccc(Cl)cc3)c2O[C@@H]1CN(C)Cc1ccccc1` was -7.04% (inactive). The same measure for `CS(=O)(=O)Nc1ccc2c(c1)[C@@H]1C[C@H](CC(=O)NCc3cc(F)ccc3F)O[C@@H](CO)[C@@H]1O2`: 18.1% (inactive); for `COc1cccc(NC(=O)N[C@@H]2CC[C@H](CC(=O)NCc3ccccn3)O[C@H]2CO)c1`: -38% (inactive); for `C[C@@H]1CN([C@@H](C)CO)C(=O)c2cc(NS(C)(=O)=O)ccc2O[C@@H](C)CCCCO[C@@H]1CN(C)S(=O)(=O)c1cn(C)cn1`: -12% (inactive).

Consider `O=C(Nc1ccc(N2CCN(C(=O)c3ccccc3)CC2)c(Cl)c1)c1cccnc1`, for which the inhibition was 86.4% [at 12.3 µM] (active). As for `CCCCNC(=O)N(O)C1N(/N=C/c2ccc(N(C)C)cc2)C(=S)SC1(C)C` (stereo not given), the inhibition is 10.2% [at 12.3 µM] (inactive). The value for `COCCNc1nc(NCc2ccc(NC(C)=O)cc2)c2sccc2n1` was -25.8% [at 12.3 µM] (inactive); that for `CCc1cnc(N2[C@H](C#N)[C@H](c3ccc(C4=CCCC4)cc3)[C@@H]2CO)s1` was 1.6% (inactive); that for `C/C=C/c1cnc2c(c1)C(=O)N([C@@H](C)CO)C[C@H](C)[C@@H](CN(C)C(=O)C1CC1)O2` was 10.3% (inactive). Consider `CN(C)C(=O)C[C@H]1C=C[C@@H](NC(=O)C2CCC2)[C@@H](CO)O1`, for which the inhibition was 24.4% (inactive). The same measure for `Cc1cc(S(=O)(=O)Nc2ccc(C(=O)NCC(c3ccco3)N3CCCC3)cc2)ccc1F` (stereo not given): 57.1% [at 12.3 µM] (active). On to `C[C@@H]1CCCCO[C@H](CN(C)C(=O)Nc2ccccc2)[C@H](C)CN([C@@H](C)CO)C(=O)c2cc(N(C)C)ccc2O1`, for which the inhibition was -23.9% (inactive). The same measure for `COc1ccccc1S(=O)(=O)Nc1ccc2c(c1)C(=O)N(C)C[C@@H](OC)[C@@H](C)CN[C@@H](C)CO2`: 61.2% (active).

As for `COc1ccc(NS(=O)(=O)c2ccc(NC(C)=O)cc2)cc1OC`, the inhibition is 62.4% [at 12.3 µM] (active). The value for `O=C(C[C@H]1C=C[C@@H](NS(=O)(=O)c2ccc(F)cc2)[C@@H](CO)O1)NC1CCC1` was 11.3% (inactive); that for `C[C@@H]1CN([C@@H](C)CO)C(=O)c2cc(-c3cncnc3)cnc2O[C@@H]1CN(C)Cc1ccncc1` was 1.5% (inactive); that for `CC1(C(=O)NCc2cccc3ccccc23)CCN1Cc1ccc(-c2ccccc2)o1` (stereo not given) was 102% [at 12.3 µM] (active).

As for `CCCN(C)C[C@@H]1Oc2cc(-c3cccc(C#N)c3)ccc2S(=O)(=O)N([C@@H](C)CO)C[C@@H]1C`, the inhibition is 1.91% (inactive). The same measure for `O=C(C[C@H]1CC[C@H]2[C@@H](COC[C@@H](O)CN2Cc2nccs2)O1)NCc1ccccc1Cl`: 6.96% (inactive); for `CC(=O)Nc1ccc(S(=O)(=O)N2CCN(C3CCCCCCC3)CC2)cc1`: -36.4% [at 12.3 µM] (inactive). Take `COc1ccccc1S(=O)(=O)N(C)C[C@@H]1Oc2cc(C#CCC3CCCC3)ccc2S(=O)(=O)N([C@H](C)CO)C[C@H]1C`: the inhibition is 34.8% (inactive). Regarding `CC1(C)C(=O)Nc2ccccc2N1C(=O)COC(=O)Cn1cnc2ccccc2c1=O`, the inhibition is -40.1% [at 12.3 µM] (inactive). The value for `NS(=O)(=O)c1ccc2nc(NC(=O)C3=COCCO3)sc2c1` was -13.9% [at 12.3 µM] (inactive); that for `C[C@@H]1CCCCO[C@@H](CN(C)C(=O)Nc2ccc(C(F)(F)F)cc2)[C@H](C)CN([C@H](C)CO)C(=O)c2cc(NC(=O)C3CCCCC3)ccc2O1` was 14.1% (inactive); that for `C[C@H](CO)N1C[C@H](C)[C@H](CN(C)S(C)(=O)=O)Oc2ncc(C3=CCCCC3)cc2C1=O` was 10.5% (inactive).

Take `Cc1ccc(NC(=O)c2nc[nH]c2C(=O)N[C@@H](CCCCNC(=O)OC(C)(C)C)C(=O)OC(C)(C)C)cc1`: the inhibition was 32.1% [at 12.3 µM] (inactive). The value for `COc1ccccc1-c1cn(CC[C@H]2CC[C@H](NC(=O)Cc3ccccn3)[C@H](CO)O2)nn1` was 1.37% (inactive); that for `Cc1noc(C)c1S(=O)(=O)Nc1ccc2c(c1)CC(=O)N([C@@H](C)CO)C[C@H](C)[C@@H](CN(C)S(=O)(=O)c1cn(C)cn1)O2` was -11.7% (inactive); that for `C[C@@H]1CN([C@H](C)CO)C(=O)Cc2cc(NC(=O)Nc3ccc(F)cc3)ccc2O[C@@H]1CN(C)C(=O)Nc1ccc2c(c1)OCO2` was 8.43% (inactive). With `COc1ccc(C2CC(c3cccs3)Nc3nnnn32)cc1` (stereo not given), the inhibition was 15.5% [at 12.3 µM] (inactive). Take `Cc1ccccc1N1CCN(C(=O)c2cccnc2)CC1`: the inhibition is 6.64% [at 12.3 µM] (inactive). As to `COc1ccccc1C(=O)NC(CCSC)C(=O)N1CCN(C(C)=O)CC1` (stereo not given), the inhibition is -8.21% [at 12.3 µM] (inactive). The value for `C#CC(C)(C)NC(=O)CSc1nc2c(c(=O)n(C)c(=O)n2C)n1CCCC` was -13.9% [at 12.3 µM] (inactive); that for `COc1ccc(CNC(=O)c2ccc(-c3cccnc3)c3ccoc23)cc1OC` was 55.1% [at 12.3 µM] (active). On to `COc1ccc(CN(C)C[C@@H]2OCCCC[C@@H](C)Oc3ccc(NC(=O)Nc4ccc(OC)cc4)cc3C(=O)N([C@@H](C)CO)C[C@@H]2C)cc1`, for which the inhibition was -18.5% (inactive). Regarding `C[C@@H]1CCCCO[C@@H](CN(C)Cc2ccncc2)[C@H](C)CN([C@H](C)CO)C(=O)c2cc(NC(=O)CCC(F)(F)F)ccc2O1`, the inhibition is -12.7% (inactive).
